Screens: PubChem BioAssay, several laboratories
ALR H2O2 inh: inhibitors of human sulfhydryl oxidase ALR. purified ALR, DTT oxidation, H2O2 HRP-luminol luminescence. inhibition, % (no concentration beside the values). P55789. actives 3.8% (n = 290,000). AID 485317;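 active means mean replicate inhibition above about 79%, with every replicate also reaching it, limit read from the data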
Target sequence (P55789 whole entry, looked up): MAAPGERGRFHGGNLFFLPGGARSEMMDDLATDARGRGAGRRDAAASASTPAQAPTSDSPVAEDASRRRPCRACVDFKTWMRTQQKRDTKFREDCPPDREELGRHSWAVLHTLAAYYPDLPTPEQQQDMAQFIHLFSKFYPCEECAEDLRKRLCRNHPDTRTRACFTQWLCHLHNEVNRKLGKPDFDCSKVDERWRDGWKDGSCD
ARNT-TACC3 inh: ARNT/TACC3 interaction disruption | Q9Y6A5 | AlphaScreen His-ARNT PAS-B/GST-TACC3 binding, luminescence; TACC3 fragment carries E629A point mutation | inhibition, % at 9.99 µM | actives 0.66% (n = 390,000) | AID 623870;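 active means mean inhibition of replicates at least 50% and at least half of replicates each reaching 50%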
CendR NRP1 mod: alters CendR peptide binding to human NRP-1; FAM-RPARPAR peptide binding to NRP-1, fluorescence polarization; inhibition, % at 25 µM; actives 0.85% (n = 360,000); O14786;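 active means inhibition or corrected inhibition above about 18%, plus a signal ratio from 0.5 to 1.5, limit read from the data, passing the limit was not always enough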
PDI turbidity: PDI (human) enzyme inhibition | P07237 | PDI insulin aggregation turbidity, A650, 90 min | inhibition, % at 10 µM | actives 0.052% (n = 350,000) | AID 588391;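 active means mean inhibition across replicates of 30% or more, whatever share of single replicates reach that level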
ERp5 block: blocks human ERp5 reductase activity on insulin | ERp5 insulin aggregation, absorbance 650 nm, 90 min | actives 0.05% (n = 350,000) | inhibition, % at 9.99 µM;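 active means mean replicate inhibition above about 25%, with every replicate also reaching it, limit read from the data, passing the limit was not always enough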
PglD DTNB: PglD (C. jejuni) enzyme inhibition. purified PglD enzyme, DTNB colorimetric CoA detection. inhibition, % at 12.5 µM. actives 0.098% (n = 360,000). AID 602405; in the data active means inhibition above about 16%, passing the limit was not always enough
Each line names hits and unclear results; the compound was inactive in the other large screens. Shown is part of a subset that was picked to be rich in hits.

O=c1c(O)c(-c2ccc(O)cc2)oc2cc(O)cc(O)c12	none (no result: PDI turbidity)
Cc1nn(-c2ccccc2)c(N2CCCC2)c1C=O	none
Cc1ccc(C(=O)NCC(=O)OCC(=O)c2ccc3c(c2)NC(=O)CO3)cc1	CendR NRP1 mod 31 (no result: PglD DTNB)
COc1cc(C(=O)Nc2nnc(SC)s2)c([N+](=O)[O-])cc1OC	none (no result: PglD DTNB)
O=C(NCCc1c[nH]c2ccc(Cl)cc12)c1cccnc1	none (no result: PglD DTNB)
Cc1cc(=O)oc2cc(OCC(=O)N3c4ccccc4CC3C)ccc12 (stereo unspecified)	none
Cc1cc2nc(CO)[nH]c2cc1C	none
Cc1ccc(S(=O)(=O)N(C)C[C@@H]2Oc3c(NC(=O)CCCCCC(=O)Nc4ccccc4N)cccc3C(=O)N([C@H](C)CO)C[C@@H]2C)cc1	none (no result: ALR H2O2 inh, ARNT-TACC3 inh, CendR NRP1 mod, PDI turbidity, PglD DTNB)
Cc1[nH]c2ccccc2c1CCC(N)=O	ALR H2O2 inh 98.5 (no result: ERp5 block)
C=CCn1c(SCC(=O)Nc2nc(C)cs2)nnc1C(CO)NC(=O)c1ccccc1 (stereo unspecified)	ALR H2O2 inh 85 (no result: ERp5 block, PglD DTNB)
O=C1CSC(c2ccncc2)N1Cc1ccccc1 (stereo unspecified)	none (no result: ARNT-TACC3 inh, PglD DTNB)
COc1ccc(-n2cc(-c3ccccc3)[nH]c2=S)c(OC)c1	ALR H2O2 inh 90
Cc1nn(CC2CCCCC2)c(N)c1-c1ccccc1	ALR H2O2 inh 98.2 (no result: ERp5 block)
Cc1coc2c1c(C)cc1oc(=O)c(CC(=O)NCCC(=O)O)c(C)c12	CendR NRP1 mod 19.7 (no result: ALR H2O2 inh)
CCCCCCSc1ccc([C@H]2N[C@@](Cc3ccccc3)(C(=O)OC)[C@H]3C(=O)N(C)C(=O)[C@@H]23)cc1OC	CendR NRP1 mod 27.8
CC1(C)CC(=O)C2=C(C1)Nc1ccccc1NC2c1cccc(F)c1 (stereo unspecified)	ALR H2O2 inh 99.1
CCC(=O)N(C)C[C@@H]1Oc2ncc(-c3ccc(C#N)cc3)cc2C(=O)N([C@@H](C)CO)C[C@@H]1C	none (no result: ALR H2O2 inh, CendR NRP1 mod, PDI turbidity)
CCCOc1ccc(CSC2=NCCN2)cc1[N+](=O)[O-]	ALR H2O2 inh 99.4 (no result: ERp5 block)
COc1ccc(N2CCN(C(=O)C3(S(=O)(=O)c4ccc(C)cc4)CC3)CC2)cc1	ALR H2O2 inh 86 (no result: ARNT-TACC3 inh)
Cc1cccc(COCC(CC(C)C)N2CCN(C(=O)c3ccc(C(F)(F)F)cc3)CCC2=O)c1 (stereo unspecified)	none
COc1cccc(-c2nc(CS(=O)(=O)CC(=O)Nc3ccccc3Br)c(C)o2)c1	ALR H2O2 inh 94
COc1cccc(CC(=O)NNC(=O)CN(C)S(=O)(=O)c2ccc(C)cc2)c1	ERp5 block 27 (no result: ARNT-TACC3 inh)
N#CC(C#N)=C1C=C2C=C(N3CCCCC3)CCC2CC1 (stereo unspecified)	ALR H2O2 inh 99.2 (no result: ARNT-TACC3 inh, CendR NRP1 mod, PDI turbidity, ERp5 block, PglD DTNB)
Cc1cccn2c(=O)c(C(=O)NC3CCCCC3)c(O)nc12	none
COc1ccc(C2c3ccc4ccccc4c3Oc3ncn(Cc4ccco4)c(=N)c32)cc1OC (stereo unspecified)	none (no result: ERp5 block)
O=S(=O)(c1ccccc1)N1CC[C@@H]2[C@H](CO)Nc3ccc(Br)cc3[C@@H]21	none (no result: ALR H2O2 inh, CendR NRP1 mod, PDI turbidity)
CN1C(=O)c2cc(NC(=O)C3CCOCC3)ccc2OC[C@@H]2O[C@@H](CC(=O)O)CC[C@H]21	none (no result: ALR H2O2 inh, CendR NRP1 mod, PDI turbidity)
CCCCn1nnnc1SCC(=O)Nc1ccc(N(C)C)cc1	ALR H2O2 inh 99 (no result: ERp5 block)
CC(C)NC(=O)Nc1cccc2c1O[C@@H](CN(C)S(C)(=O)=O)[C@@H](C)CN([C@@H](C)CO)C2=O	none (no result: ALR H2O2 inh, CendR NRP1 mod, PDI turbidity)
CCCNC(=O)C[C@@H]1C[C@H]2c3cc(NC(=O)Cc4ccncc4)ccc3O[C@H]2[C@@H](CO)O1	none (no result: ALR H2O2 inh, CendR NRP1 mod, PDI turbidity, ERp5 block)
CC(CCc1ccccc1)NC(=O)COC(=O)C1CCC(C(C)(C)C)CC1 (stereo unspecified)	CendR NRP1 mod 31.6
Cc1c(CCC(=O)O)c(=O)oc2cc3occ(-c4ccc(Cl)cc4)c3cc12	ARNT-TACC3 inh 45
CC(=O)OC[C@H]1O[C@@H](Sc2cccc3cccnc23)[C@H](OC(C)=O)[C@@H](OC(C)=O)[C@@H]1OC(C)=O	none (no result: ERp5 block, PglD DTNB)
CC(C)C[C@@H](CN1CCC[C@H]1CN1C(=O)C(=O)NC[C@@H]1Cc1ccccc1)N1C[C@H](Cc2ccc(O)cc2)N(CCc2ccccc2)C(=O)C1=O	none (no result: ALR H2O2 inh, ARNT-TACC3 inh, PDI turbidity, PglD DTNB)
CCCc1cc(=O)[nH]c(SCC(=O)c2ccc3c(c2)NC(=O)CO3)n1	ALR H2O2 inh 97
CCOC(=O)N1CCN(C(=O)c2ccc3c(=O)n(-c4ccc(OC)cc4)c(=S)[nH]c3c2)CC1	none (no result: ARNT-TACC3 inh, ERp5 block)
CCOc1ccc2nc(NC(=O)CS(=O)(=O)c3ccccc3)sc2c1	none (no result: ERp5 block)
C[C@@H]1CCCCO[C@@H](CN(C)Cc2ccc(Cl)c(Cl)c2)[C@H](C)CN([C@H](C)CO)C(=O)c2cc(NS(=O)(=O)c3ccccc3)ccc2O1	none (no result: ALR H2O2 inh, CendR NRP1 mod, PDI turbidity)
CCN1CC(=O)N2[C@H](C1)[C@H](c1ccc(-c3ccccc3F)cc1)[C@@H]2CO	none (no result: ALR H2O2 inh, ARNT-TACC3 inh, CendR NRP1 mod, PDI turbidity, PglD DTNB)
